# From PubChem BioAssay (NCI)
# The panel holds about 79,000 compounds, 15% with a hit somewhere; the sample as a whole holds those more often. Unmarked numbers belong to inactive results. Activity calls are given as the source filed them. Cut-off read from the data, not from the text of the source: active = growth inhibition above about 70%; inactive = the rest.
# Columns and labels:
# [1] = NCI Yeast Anticancer Drug Screen. Data for the rad50 strain (AID 155);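 note: 0% = growth of vehicle-only cultures of the same strain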; conditions: S. cerevisiae rad50 strain growth inhibition, active compounds read high
# How it was run: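 Cells are treated with compound, grown, and their growth is then scored against vehicle-only cultures of the same repair-deficient yeast strain.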
# [2] = NCI Yeast Anticancer Drug Screen. Data for the mec2-1 strain (AID 157); conditions: S. cerevisiae mec2-1 strain, active compounds read high
# How it was run: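 Each compound was tested on mec2-1 yeast, a strain altered in DNA damage repair or cell cycle control. Growth inhibition is reported relative to vehicle.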
# [3] = NCI Yeast Anticancer Drug Screen. Data for the sgs1 mgt1 strain (AID 161);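 note: 0% = growth of cultures given vehicle only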; conditions: S. cerevisiae sgs1 mgt1 strain, active compounds read high
# How it was run: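 Inhibition of yeast growth, normalised to vehicle-treated controls, is reported for a strain bearing genetic alterations in DNA damage repair.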
# [4] = NCI Yeast Anticancer Drug Screen. Data for the cln2 rad14 strain (AID 165);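 note: 0% = growth equal to vehicle treated cultures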; conditions: S. cerevisiae cln2 rad14 strain, active compounds read high
# How it was run: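 Test compounds were added to cln2 rad14 yeast cultures; inhibition of growth was then determined by comparison with vehicle treatment.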
# [5] = NCI Yeast Anticancer Drug Screen. Data for the bub3 strain (AID 167); conditions: S. cerevisiae bub3 mutant strain, active compounds read high
# How it was run: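 Part of a panel of yeast mutants defective in DNA damage repair or cell cycle regulation. Each strain is grown with compound, and inhibition is calculated relative to solvent-treated cultures.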
# [6] = NCI Yeast Anticancer Drug Screen. Data for the mlh1 rad18 strain (AID 175); conditions: S. cerevisiae mlh1 rad18 strain growth inhibition, active compounds read high
# How it was run: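 Inhibition values reflect reduced growth of mutant yeast versus vehicle-treated controls following compound exposure; the mutations affect DNA damage repair.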
# [7] = at 5.0 µM (retest, dose inferred, filed as 0.5)
# [8] = at 50.0 µM (retest, dose inferred, filed as 5.0)
Structure (SMILES),"growth inhibition [1, 7]","growth inhibition [1, 8]",growth inhibition ([1]; at 50.0 µM),"growth inhibition [2, 7]","growth inhibition [2, 8]",growth inhibition ([2]; at 50.0 µM),"growth inhibition [3, 7]","growth inhibition [3, 8]",growth inhibition ([3]; at 50.0 µM),"growth inhibition [4, 7]","growth inhibition [4, 8]",growth inhibition ([4]; at 50.0 µM),"growth inhibition [5, 7]","growth inhibition [5, 8]",growth inhibition ([5]; at 50.0 µM),"growth inhibition [6, 7]","growth inhibition [6, 8]",growth inhibition ([6]; at 50.0 µM)
COc1cccc(-c2cc(=O)c3c(C)ccnc3[nH]2)c1,8%,8%,80.5% (active),4%,4%,49.8%,15%,15%,70.8% (active),-4%,-4%,30%,-9%,-9%,68%,14%,14%,61.8%
COc1cc(OC)c(C(=O)[O][Sn]([c]2ccccc2)([c]2ccccc2)[c]2ccccc2)cc1OC,100% (active),98% (active),98.4% (active),100% (active),100% (active),96.3% (active),99% (active),99% (active),97.3% (active),99% (active),99% (active),90.5% (active),96% (active),99% (active),96.1% (active),99% (active),100% (active),96.7% (active)
CN(C)CC1CCC2=C(C1=O)C(c1ccc(Cl)c(Cl)c1)C1=C(CCC(CN(C)C)C1=O)O2 (configuration not stated),14%,11%,75.5% (active),-4%,-13%,49.9%,-5%,19%,47.6%,6%,-3%,-17.2%,-5%,2%,3.75%,4%,1%,48.5%
OC(C1CCC=NN1C(O)(C(F)(F)F)C(F)(F)F)(C(F)(F)F)C(F)(F)F (configuration not stated),8%,86% (active),89.7% (active),-3%,71% (active),83.1% (active),-2%,69%,87.7% (active),12%,58%,78.8% (active),-6%,78% (active),92.5% (active),9%,87% (active),94% (active)
CCCN(Cc1ccccc1)S(=O)(=O)c1ccc(C)cc1,-4%,95% (active),-14.1%,-4%,97% (active),-3.65%,-5%,95% (active),16%,-6%,93% (active),-19.5%,7%,96% (active),63.7%,-5%,96% (active),-7.75%
S=C(CSc1ccccc1)Nc1cccc2ccccc12,15%,82% (active),77% (active),-12%,51%,28.4%,-4%,67%,31.3%,-11%,72% (active),58.5%,4%,81% (active),81.7% (active),1%,81% (active),79.5% (active)
CN(Cc1cnc2nc(N)nc(N)c2n1)c1ccc(C(=O)NC(CCC(=O)O)C(=O)O)cc1C(F)(F)F (configuration not stated),-2%,76% (active),72.7% (active),61%,98% (active),50%,-12%,62%,67.5%,-16%,5%,29%,-19%,65%,75.5% (active),0%,86% (active),56.9%
CC1=NOC(=O)C1N=Nc1ccc(Br)cc1C (configuration not stated),99% (active),95% (active),93% (active),100% (active),96% (active),94.6% (active),99% (active),94% (active),94.8% (active),99% (active),94% (active),92.8% (active),99% (active),96% (active),94.5% (active),99% (active),94% (active),90.5% (active)
CC(C)N(C(=O)C12C3C4C1C1C2C3C41I)C(C)C (configuration not stated),16%,-6%,57.5%,-28%,19%,67.4%,44%,27%,68.5%,3%,28%,42.7%,-38%,-11%,61%,-34%,20%,73.5% (active)
CC(C)(C)c1ccc(O)c(O)c1,2%,56%,63.4%,10%,51%,61.6%,11%,54%,79.8% (active),-1%,16%,-8.95%,-3%,23%,37.6%,10%,75% (active),81.2% (active)
Cc1c2cnccc2c(C)c2c1c1ccccc1n2CCCCCCNCc1ccccc1,9%,95% (active),99% (active),-1%,76% (active),99.2% (active),1%,91% (active),99.3% (active),2%,83% (active),98.2% (active),2%,74% (active),98.8% (active),-3%,97% (active),99% (active)
CC(=O)Oc1c(Br)ccc2cc(C(Br)Br)c(C(=O)c3ccccc3)nc12,55%,55%,83.6% (active),38%,38%,87.5% (active),51%,51%,87.5% (active),30%,30%,82.9% (active),25%,25%,83.9% (active),53%,53%,81.4% (active)
CCOc1ccc(Nc2nc(C)c(C(=O)/C=C/c3ccc(Cl)cc3Cl)s2)cc1,25%,25%,71.1% (active),-6%,-6%,31.9%,8%,8%,33%,6%,6%,48.4%,6%,6%,55.5%,20%,20%,17.6%
CCC(/C=C/c1ccccc1)=N\Nc1ccccc1,11%,89% (active),47.7%,-10%,83% (active),79% (active),1%,91% (active),34.1%,-27%,76% (active),-12.3%,-15%,90% (active),87.3% (active),-13%,95% (active),74.4% (active)
CN(C)C(C)(C)CCNc1c2ccccc2nc2cccc([N+](=O)[O-])c12,96% (active),97% (active),96% (active),98% (active),100% (active),94.6% (active),98% (active),99% (active),96.7% (active),98% (active),99% (active),94.5% (active),96% (active),99% (active),97.2% (active),98% (active),100% (active),98% (active)
C/C(=N/O)C1CC(CCC2([N+](=O)[O-])CCC(C)(O)C(/C(C)=N/O)C2)([N+](=O)[O-])CCC1(C)O (configuration not stated),0%,-8%,12.7%,3%,-1%,11.3%,-1%,-4%,-7.15%,5%,-12%,15.3%,3%,-2%,90.5% (active),1%,0%,19.9%
O=C(N/C(=C\c1ccccc1)C(=O)N1CCN(c2ccccc2)CC1)c1ccccc1,-9%,6%,90.2% (active),-4%,-2%,93.2% (active),-7%,7%,95.3% (active),-12%,0%,87.8% (active),-4%,10%,88.3% (active),0%,6%,91.7% (active)
O=C(O)c1c[nH]c2cc(Cl)ccc2c1=O,4%,-5%,-1.55%,1%,5%,-20.9%,-8%,-3%,-22.1%,2%,1%,90.9% (active),1%,-2%,-19.8%,-1%,-4%,12.2%
c1ccc(C2=NCCC(c3ccccc3)S2)cc1 (configuration not stated),-2%,5%,-2.55%,-4%,3%,-4.1%,-3%,4%,55.5%,-19%,-4%,-41.5%,2%,0%,68.1%,0%,8%,21.9%
